From PubChem BioAssay AID2284379 (EPA ToxCast)
Inconclusive results are not listed. Active and inactive are the calls of the source. Rule for the calls: active = hit-call score of the fitted dose curve at least 0.9, where 1 is the maximum; inconclusive = response in the unintended direction; inactive = score below 0.9.

test: ATG_M_32_EcoTox2: Attagene TRANS-FACTORIAL EcoTox-2 HepG2 Assay for M32 Transcription Factor (Internal Marker)
Description: ATG_EcoTox2 is a cell-based, multiplexed assay created by modifying the existing Attagene TRANS-FACTORIAL system to include a panel of nuclear receptors from some or all the following species: human (Homo sapiens), african clawed frog (Xenopus laevis), rainbow trout (Oncorhynchus mykiss), japanese medaka (Oryzias latipes), and zebrafish (Danio rerio). The ECOTOX2-FACTORIAL format uses HepG2, a human liver cell line, with measurements taken at 24 hours after chemical dosing in a 24-well plate. ATG_M_32_EcoTox2 is one of 29 assay components calculated in the ATG_EcoTox2 assay. It is designed to make measurements of mRNA induction, a form of inducible reporter, as detected with fluorescence intensity signals by Reverse transcription polymerase chain reaction (RT-PCR) and Capillary electrophoresis technology.The assay endpoint ATG_M_32_EcoTox2 was analyzed in the positive analysis fitting direction relative to DMSO as the negative control and baseline of activity. Using a type of inducible reporter, measures of mRNA for gain-of-signal activity can be used to understand the background control at the transcription factor-level as they relate to the gene. Furthermore, this assay endpoint can be referred to as a secondary readout, because this assay has produced multiple assay endpoints where this one serves a background control function. To generalize the intended target to other relatable targets, this assay endpoint is annotated to the background measurement intended target family, where the subfamily is internal marker.
Human liver HepG2 cells are transiently transfected with multiple reporter transcription units (MRTUs) in 6-well plates using FuGene 6 reagent (Roche; 3 ml FuGene/1 mg DNA). The MRTU constructs are regulated by a cis-regulating element (promoter). Each RTU expresses a GAL4-UAS that regulates the transcription of a nearby target reporter gene sequence. A major difference between the CIS and TRANS system is that in CIS activities of endogenous TFs are measured, whereas the TRANS assay evaluates changes in activities of exogenous, chimeric NR-Gal4 proteins. […] At the end of 24 hour incubation, total RNA was isolated using TriZol reagent (Invitrogen). The isolated RNA is then reverse-transcribed using oligo(dT) primer and Mo-MLV reverse transcriptase (Invitrogen) with DNAse I (Ambion) treatment for 30 min. The one-tenth of the produced cDNA was amplified by PCR using Taq DNA polymerase (Invitrogen) and two reporter sequence-specific primers. The PCR products were fluorescently labeled by primer extension with 6-arboxyfluorescein (6-FAM) 5'-labeled reporter sequence-specific primer (2 min at 95 C, 20 s at 68 C and 10 min at 72 C) and these products were digested with 5U of HpaI (New England Biolabs) for 2h at 37 C. The fragments were purified using Qiaquick PCR columns (Qiagen), analyzed on an ABI 3130xL genetic analyzer (Applied Biosystems) with peak positions identified by using a set of X-rhodamine (ROX)-labeled MapMarker1000 molecular weight standards (BioVentures). The raw capillary electrophoresis data was processed using Attagraph software (Attagene).

Structure (SMILES) | outcome
CC(C)OC(=O)C(C)(C)Oc1ccc(C(=O)c2ccc(Cl)cc2)cc1 | inactive
C[C@@H]1C[C@H]2[C@@H]3CCC4=CC(=O)C=C[C@]4(C)[C@@]3(F)[C@@H](O)C[C@]2(C)[C@@]1(O)C(=O)COP(=O)(O)O | inactive
CN(CCOc1ccc(CC2SC(=O)NC2=O)cc1)c1ccccn1 (stereo unspecified) | inactive
Cc1c(C)c2c(c(C)c1O)CCC(C)(COc1ccc(CC3SC(=O)NC3=O)cc1)O2 (stereo unspecified) | inactive
Cc1nc(-c2ccc(C(F)(F)F)cc2)sc1C(=O)NCc1ccc(OC(C)(C)C(=O)O)cc1 | inactive
CC(c1cc2ccccc2s1)N(O)C(N)=O (stereo unspecified) | inactive
